Screening data deposited in PubChem by several laboratories.
CYP2C19 inh – blockers of cytochrome P450 2C19 activity – biochemical, luminescence, ADME assay, primary screen. CYP2C19 Supersomes, luciferin-H EGE luminescence, 30 min. inhibition, % at 5 µM. 96,000 compounds, 21% hits;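 active = CYP2C19 inhibition above a set limit at 5 µM in the primary screen, cut at about 50% in these data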;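 also: plate controls were negative control wells for no effect and 2.5 mM tranylcypromine positive control for full effect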
Target sequence (P33261 whole entry, looked up): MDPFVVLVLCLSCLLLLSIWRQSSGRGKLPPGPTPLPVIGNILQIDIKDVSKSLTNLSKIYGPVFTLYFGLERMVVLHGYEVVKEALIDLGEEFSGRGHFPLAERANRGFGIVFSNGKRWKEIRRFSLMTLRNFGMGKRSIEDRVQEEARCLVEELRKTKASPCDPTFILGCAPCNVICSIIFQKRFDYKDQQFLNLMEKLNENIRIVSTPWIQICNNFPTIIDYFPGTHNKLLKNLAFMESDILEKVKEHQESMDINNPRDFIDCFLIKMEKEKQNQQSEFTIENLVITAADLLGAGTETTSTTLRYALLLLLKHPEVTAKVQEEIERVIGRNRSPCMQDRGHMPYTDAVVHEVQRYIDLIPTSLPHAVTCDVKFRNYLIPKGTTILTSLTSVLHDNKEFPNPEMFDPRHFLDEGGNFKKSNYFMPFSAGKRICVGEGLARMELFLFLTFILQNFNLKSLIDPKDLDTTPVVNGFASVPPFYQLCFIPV
PostGolgi yeast – phenotypic screen on post-Golgi transport, primary screen | post-Golgi transport phenotypic cell assay | inhibition, % at 10 µM | 98,000 compounds, 0.9% hits | AID 739, 2007;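 also: yeast cells grown in 1536-well plates; yeast grown about 18 h at 30C before absorbance read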
CYP2C9 inhib – blockers of cytochrome P450 2C9 activity – biochemical, luminescence, ADME assay, primary screen | AID 777, 2007 | 96,000 compounds, 20% hits | CYP2C9 Supersomes, luciferin-H conversion | inhibition, % at 5 µM;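 active = blocking of liver enzyme CYP2C9 beyond about 50% at 5 µM, limit read from the data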
PostGolgi ctrl – growth inhibition of yeast control strain, primary screen, counter-screen for post-Golgi transport modulator project; inhibition, % at 10 µM; 98,000 compounds, 5% hits; AID 738, 2007; efflux-deficient yeast background strain, growth absorbance A615, 16 h
CYP2C9 act – human CYP2C9 activators, primary screen, biochemical, luminescence; AID 1024, 2008; recombinant CYP2C9, luciferin-H conversion; stronger effect = higher value; factor 1 = untreated enzyme, 0 = blocked; Cytochrome P450 2C9 (Homo sapiens), P11712; activation factor at 5 µM; 96,000 compounds, 1.4% hits;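 active = activation factor of 2 or more for CYP2C9 at a 5 µM dose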;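 also: 0 = sulfaphenazole-blocked wells and 1 = vehicle-only wells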
CYP2C19 activ – human CYP2C19 activators, primary screen, biochemical, luminescence. recombinant CYP2C19, luciferin-H EGE luminescence; stronger effect = higher value; 0 = fully inhibited enzyme, 1 = untreated enzyme. Cytochrome P450 2C19 (Homo sapiens), P33261. AID 1025, 2008. activation factor at 5 µM. 96,000 tested, under 10 active;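 active = activation factor of at least 2 at 5 µM in the primary screen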;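 also: 0 = wells with 2.5 mM tranylcypromine and 1 = vehicle-only wells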
Active calls of the source: *. An excerpt weighted towards active compounds, which were near 32% of everything screened. Rule as the data show it, unless noted: active = inhibition above about 30%; inactive = the rest.

Screening O=C(CN1CCCCC1)Nc1ccc(S(=O)(=O)N2CCCCCC2)cc1 returned CYP2C19 inh -2, PostGolgi yeast 11, CYP2C9 inhib 13, PostGolgi ctrl 1, CYP2C9 act 0.9 and CYP2C19 activ 1.
Screening CCOC(=O)c1c(C)[nH]c(C(=O)COC(=O)C2(C)CC2(Cl)Cl)c1C (stereo not drawn) returned CYP2C19 inh 24, PostGolgi yeast -9, CYP2C9 inhib 99*, PostGolgi ctrl 17, CYP2C9 act 0 and CYP2C19 activ 0.8.
For Cc1ccccc1NC(=O)CCn1c(=O)oc2ccccc21 the results were CYP2C19 inh 45, PostGolgi yeast 9, CYP2C9 inhib -17, PostGolgi ctrl -3, CYP2C9 act 1.2 and CYP2C19 activ 0.6.
CC1Cc2nc(SCC(=O)N3CCc4ccccc43)n(C)c(=O)c2S1 (stereo not drawn) was read as CYP2C19 inh 26, PostGolgi yeast 21, CYP2C9 inhib 93*, PostGolgi ctrl 7, CYP2C9 act 0.1 and CYP2C19 activ 0.7.
For COc1ccc(N2CCN(C(=O)CCCC3=NS(=O)(=O)c4ccccc4N3)CC2)cc1 the results were CYP2C19 inh 5, PostGolgi yeast 14, CYP2C9 inhib 8, PostGolgi ctrl 21, CYP2C9 act 0.9 and CYP2C19 activ 0.9.
`C#CCOC(=O)Nc1ccc(=O)n(Cc2c(Cl)cccc2Cl)c1` gave CYP2C19 inh 54*, PostGolgi yeast -1, CYP2C9 inhib 69*, PostGolgi ctrl 5, CYP2C9 act 0.3 and CYP2C19 activ 0.5.
Cc1nc2ccccc2n1C1CCN(CC(=O)NCc2ccc(F)cc2)CC1 was read as CYP2C19 inh 6, PostGolgi yeast 0, CYP2C9 inhib 27, PostGolgi ctrl 23, CYP2C9 act 0.7 and CYP2C19 activ 0.9.
Screening COc1cccc(-n2c(SCC(=O)NC(C)(C)C)nnc2-c2ccoc2C)c1 returned CYP2C19 inh 73*, PostGolgi yeast -3, CYP2C9 inhib 11, PostGolgi ctrl 2, CYP2C9 act 0.9 and CYP2C19 activ 0.3.
`O=C(CCNS(=O)(=O)c1cccc2nsnc12)N1CCc2ccccc21` gave CYP2C19 inh 80*, PostGolgi yeast 9, CYP2C9 inhib 44, PostGolgi ctrl 5, CYP2C9 act 0.6 and CYP2C19 activ 0.2.
`CC1Oc2ccccc2N(CC(=O)c2ccccc2)C1=O` (stereo not drawn) gave CYP2C19 inh 46, PostGolgi yeast 1, CYP2C9 inhib 19, PostGolgi ctrl -1, CYP2C9 act 0.8 and CYP2C19 activ 0.5.
For O=C(N/N=C/c1cccc(Oc2ccc([N+](=O)[O-])cc2[N+](=O)[O-])c1)c1cncc(Br)c1 the results were PostGolgi yeast 0 and PostGolgi ctrl -1.
`Cc1ccc(CC(=O)NCCS(=O)c2ccc(Cl)cc2)cc1` (stereo not drawn) gave CYP2C19 inh 29, PostGolgi yeast 10, CYP2C9 inhib 19, PostGolgi ctrl 5, CYP2C9 act 0.8 and CYP2C19 activ 0.7.
`COc1ccc(/C=C2\CCCC3C2=NN(C(=O)COC(=O)CNC(=O)c2ccccc2)C3c2ccc(OC)cc2)cc1` (stereo not drawn) gave CYP2C19 inh 23, PostGolgi yeast 1, CYP2C9 inhib 74*, PostGolgi ctrl 0, CYP2C9 act 0.3 and CYP2C19 activ 0.8.
Screening COc1ccc(-c2nnc(SCC(=O)Nc3nc4ccccc4s3)n2C)cc1 returned CYP2C19 inh 12, PostGolgi yeast 2, CYP2C9 inhib 32, PostGolgi ctrl -5, CYP2C9 act 0.7 and CYP2C19 activ 0.9.
For CCCc1cc2c(=O)c(-c3ccc4c(c3)OCCO4)coc2cc1OC(=O)c1ccco1 the results were CYP2C19 inh 16, PostGolgi yeast 12, CYP2C9 inhib -15, PostGolgi ctrl 6, CYP2C9 act 1.2 and CYP2C19 activ 0.8.
COC(=O)c1ccc(-c2nc(O)c3cnccn23)cc1 was read as CYP2C19 inh 51*, PostGolgi yeast 3, CYP2C9 inhib 49, PostGolgi ctrl -1, CYP2C9 act 0.5 and CYP2C19 activ 0.5.
For O=C(CN1CCC(NC(=O)Cc2ccccc2)CC1)Nc1cccc2ccccc12 the results were CYP2C19 inh 33, PostGolgi yeast -26, CYP2C9 inhib 23, PostGolgi ctrl -2, CYP2C9 act 0.8 and CYP2C19 activ 0.7.
For O=C(C1CC1)N1CCN(C(c2ccccc2)c2ccccc2)CC1 the results were CYP2C19 inh 93*, PostGolgi yeast 11, CYP2C9 inhib 69*, PostGolgi ctrl 8, CYP2C9 act 0.3 and CYP2C19 activ 0.1.
`O=C(c1ccc(S(=O)(=O)N2CCOCC2)cc1)N1CCCc2ccccc21` gave CYP2C19 inh 56*, PostGolgi yeast 3, CYP2C9 inhib 28, PostGolgi ctrl 17, CYP2C9 act 0.7 and CYP2C19 activ 0.4.
`Cc1scc(C(=O)Nn2cnnc2)c1-c1ccccc1` gave CYP2C19 inh -9, PostGolgi yeast -10, CYP2C9 inhib 8, PostGolgi ctrl 33*, CYP2C9 act 0.9 and CYP2C19 activ 1.1.
`O=C(CCn1c(=O)c2ccccc2n(Cc2cccnc2)c1=O)NCc1ccc2c(c1)OCO2` gave CYP2C19 inh 77*, PostGolgi yeast 14, CYP2C9 inhib 69*, PostGolgi ctrl 9, CYP2C9 act 0.3 and CYP2C19 activ 0.2.
COc1ccccc1-c1cc(C(F)(F)F)nc(NCc2ccco2)n1 was read as CYP2C19 inh 8, PostGolgi yeast -3, CYP2C9 inhib -2, PostGolgi ctrl 31*, CYP2C9 act 1 and CYP2C19 activ 0.9.
Screening COc1ccc(S(=O)(=O)N2CCN(c3ccc(C)cc3C)CC2)cc1OC returned CYP2C19 inh 46, PostGolgi yeast 8, CYP2C9 inhib 52*, PostGolgi ctrl 17, CYP2C9 act 0.5 and CYP2C19 activ 0.5.
`COc1cc(C2SCC(=O)N2c2nnc(C34CC5CC(CC(C5)C3)C4)s2)cc(OC)c1OC` (stereo not drawn) gave CYP2C19 inh -4, PostGolgi yeast 7, CYP2C9 inhib 41, PostGolgi ctrl 14, CYP2C9 act 0.6 and CYP2C19 activ 1.
For O=C(c1ccc2nc(N3CCOCC3)sc2c1)N1CCC(Cc2ccccc2)CC1 the results were CYP2C19 inh 80*, PostGolgi yeast 22, CYP2C9 inhib 31, PostGolgi ctrl 3, CYP2C9 act 0.7 and CYP2C19 activ 0.2.
For O=C(NCc1ccco1)C1CCN(c2nc3ccccc3n2Cc2ccccc2F)CC1 the results were CYP2C19 inh 33, PostGolgi yeast 6, CYP2C9 inhib 23, PostGolgi ctrl 14, CYP2C9 act 0.8 and CYP2C19 activ 0.7.
For COc1ccc(CCN(C(=O)C(F)(F)F)C(C(=O)NC2CCCC2)c2cccs2)cc1OC (stereo not drawn) the results were CYP2C19 inh 85*, PostGolgi yeast 19, CYP2C9 inhib 88*, PostGolgi ctrl 15, CYP2C9 act 0.1 and CYP2C19 activ 0.1.
